The list is not random: actives were taken first. Their share in the collection is about 4.1%.
ALR inh – inhibitors of human sulfhydryl oxidase ALR. 290,000 compounds, 3.8% hits. inhibition, % (test concentration not listed). purified ALR, DTT oxidation, H2O2 HRP-luminol luminescence. P55789;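 active = mean replicate inhibition above about 79%, with every replicate also reaching it, limit read from the data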
Target sequence (P55789 whole entry, looked up): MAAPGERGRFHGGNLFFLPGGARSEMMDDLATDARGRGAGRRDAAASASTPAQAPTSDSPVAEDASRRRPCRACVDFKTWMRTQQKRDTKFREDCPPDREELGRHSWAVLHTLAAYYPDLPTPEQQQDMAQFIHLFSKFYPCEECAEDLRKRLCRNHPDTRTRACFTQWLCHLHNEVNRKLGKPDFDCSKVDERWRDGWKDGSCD
CASP6 VEID inh – inhibitors of human caspase-6. P55212. purified caspase-6, Z-VEID-R110 cleavage fluorescence. inhibition, % at 12.5 µM. 350,000 compounds, 0.53% hits;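 active = mean inhibition across replicates at least about 35%, with every replicate also reaching that limit, limit read from the data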;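 note: 0% = median of neutral control wells and 100% = no fluorescence left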
Target sequence (P55212 24-179 limits assumed): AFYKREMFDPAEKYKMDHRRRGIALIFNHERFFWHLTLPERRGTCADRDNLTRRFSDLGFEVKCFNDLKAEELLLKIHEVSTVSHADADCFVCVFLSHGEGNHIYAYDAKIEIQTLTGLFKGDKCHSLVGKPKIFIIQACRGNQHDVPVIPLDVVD
Target sequence (P55212 194-293 limits assumed): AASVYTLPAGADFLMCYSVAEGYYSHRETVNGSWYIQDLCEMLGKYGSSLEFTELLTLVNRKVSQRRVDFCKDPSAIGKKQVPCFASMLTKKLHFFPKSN
F508del corr – CFTR F508del correction in bronchial cells | CFBE cells, YFP halide quenching; stimulated with forskolin plus potentiator P3; % fluorescence drop versus neutral controls | activity (quench increase), % at 7.58 µM | 350,000 compounds, 0.36% hits | AID 720511;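 active = mean added fluorescence quench of at least 8% versus neutral control, with both replicates also reaching 8%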;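 note: cells transiently co-express mutant CFTR-F508del with the halide-sensitive YFP; corrector assay measuring rescue of mutant channel to the surface after 24 h compound exposure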
Env fusion inh – HIV envelope-mediated fusion inhibition. HeLa-JRFL Env/CEM21 cell fusion, luciferase. inhibition, % at 12.3 µM. 360,000 compounds, 1.1% hits. AID 651610;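 active = mean replicate inhibition score of at least 50 and every replicate individually at or above 50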;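 note: 0% = plate neutral controls and 100% = maraviroc near 300 nM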
NSD2 HMT inh – NSD2 (human) methyltransferase inhibition. O96028. NSD2 peptide methylation, AlphaScreen, 120 min. inhibition, % at 12.5 µM. 310,000 compounds, 0.54% hits; in the data active = inhibition above about 50%
PglD inh – inhibitors of Campylobacter jejuni PglD acetyltransferase; AID 602405; purified PglD enzyme, DTNB colorimetric CoA detection; 360,000 compounds, 0.098% hits; inhibition, % at 12.5 µM; in the data active = inhibition above about 16%, passing the limit was not always enough
Starred values were filed as active, the others as inactive; / = no result given; [ ] = remark or other dose.

SMILES | ALR inh | CASP6 VEID inh | F508del corr | Env fusion inh | NSD2 HMT inh | PglD inh
CC(C)NC(=O)Nc1ccc2c(c1)C(=O)N([C@@H](C)CO)C[C@@H](C)[C@H](CN(C)C(=O)CCCN(C)C)OCCCC[C@@H](C)O2 | / | / | -2.0 | -0.5[16.7 µM] | / | /
CC(=O)NS(=O)(=O)c1ccc(NC(=O)c2cc(-c3ccc(C)cc3)nc3ccccc23)cc1 | 97.8* | 1.4 | 5.2 | 9.9 | -1.8 | 7.3
O=C(C[C@H]1C[C@@H]2c3cc(NC(=O)c4ccc5c(c4)OCO5)ccc3O[C@@H]2[C@@H](CO)O1)NCc1ccccn1 | / | 1.1 | 1.7 | 12.3[16.7 µM] | / | -8.1
O=C(NNc1nc2ccccc2s1)c1ccccc1F | 97.0* | 1.3 | -2.2 | / | 2.5 | 1.1
O=C1NN(c2ccc(Cl)c(Cl)c2)C(=O)/C1=C/c1ccc(-c2ccccc2C(=O)O)o1 | 99.0* | 37.4* | 1.3 | -13.6 | 15.9 | -11.6
CCC(=O)Nc1ccc2c(c1)C(=O)N(C)[C@@H]1CC[C@H](CC(=O)NCCCN(C)C)O[C@H]1CO2 | / | -2.6 | 0.3 | 4.8[16.7 µM] | / | -2.2
CCc1nc(SCC(=O)O)c(C#N)c2c1CCCC2 | 5.9 | 1.3 | -1.2 | 2.9 | 0.2 | /
CCc1oc2ccccc2c1C(=O)c1cc(Br)c(O)c(Br)c1 | 97.6* | 2.2 | -4.3 | -22.6 | / | 2.2
CCN(Cc1ccncc1)C(=O)c1cccc(S(=O)(=O)N(C)c2ccccc2)c1 | / | / | / | / | -0.2 | /
CC(C)C#Cc1ccc([C@H]2[C@H](CO)N3CCCCN(S(=O)(=O)Cc4ccccc4)C[C@@H]23)cc1 | / | / | -3.5 | / | / | -3.5
CCCNC(=O)Nc1ccc2c(c1)C(=O)N(C)C[C@H](OC)[C@H](C)CN(Cc1ccc(-c3ccccn3)cc1)[C@@H](C)CO2 | / | / | -0.6 | 6.2[16.7 µM] | / | -2.5
CC(C)NC(=O)Nc1ccc2c(c1)CC(=O)N([C@@H](C)CO)C[C@@H](C)[C@H](CN(C)C(=O)Nc1ccc3c(c1)OCO3)O2 | / | / | 2.8 | -5.9[16.7 µM] | / | 6.1
O=C(c1ccccc1)c1ccccc1C(=O)c1ccccc1 | -10.4 | -1.5 | 1.3 | 8.9 | 14.6 | 8.2
Cc1ccc(NC(=O)CSc2nc3[nH]c(=O)cc(O)c3s2)c(Br)c1 | 39.1 | -5.0 | 2.8 | 4.1 | -10.9 | -2.6
Cc1cc(C(=O)NCc2cc(C)n(C)n2)sc1-c1ccccc1 | -13.6 | / | / | 55.9* | -2.3 | -2.6
C/C=C/c1ccc([C@@H]2[C@@H](CO)N(C(=O)C3CCCCC3)C23CN(C(=O)NC(C)C)C3)cc1 | / | -1.8 | 0.9 | / | / | /
COc1ccccc1CNC(=O)COc1ccccc1C | 5.4 | -1.2 | -0.1 | -6.5 | -1.8 | -24.2
Nc1nc(SCC(=O)N2CCN(c3ccc(F)cc3)CC2)n[nH]1 | 94.5* | 2.1 | 1.5 | 0.0 | 0.0 | -1.2
O=C(NCc1ccncc1)C1=NN(c2ccccc2)C(=O)CC1 | 93.9* | / | -2.9 | -0.3 | 0.8 | /
COc1cc2c(c(Br)c1N)-c1cc(Br)c(N)cc1C2=O | / | -1.3 | 8.5* | 0.8 | -2.0 | -4.4
CCN(C(=O)COC(=O)/C=C/c1ccc(OC(F)F)c(OC)c1)C1CCS(=O)(=O)C1 (stereo not given) | 2.6 | -1.7 | -0.5 | 0.7 | -0.1 | 0.1
OCc1ccccc1SSc1ccccc1CO | 98.1* | 6.0 | / | -13.0 | 7.3 | 4.4
Cc1cccc(OCC(=O)N/N=C/c2ccc(N(C)C)cc2)c1 | 98.4* | -0.4 | 0.1 | -2.2 | 6.1 | 0.8
O=C(Nc1cccnc1Cl)C1=NN(c2ccccc2)C(=O)CC1 | -4.4 | 2.7 | 3.2 | -0.1 | -2.4 | -3.1
CCN1CCN(C(=O)CSCc2nc(-c3ccc(OC)c(OC)c3)oc2C)CC1 | 98.5* | -1.3 | -3.0 | 1.2 | / | -1.2
SMILES | ALR inh | CASP6 VEID inh | F508del corr | Env fusion inh | NSD2 HMT inh | PglD inh
COc1cc(NC2c3ccccc3C(=O)N2Cc2ccccc2Cl)cc(OC)c1OC (stereo not given) | -10.8 | -3.4 | 1.6 | 49.6 | 1.2 | -6.0
COc1cccc(/C=N/NC(=O)c2cccc(N3CCCC3=O)c2)c1 | -3.3 | 0.6 | -1.9 | -21.9 | -2.6 | 9.7
CCc1c(O)nc(SCC(=O)Nc2cc(C)on2)n(-c2ccccc2)c1=O | 96.9* | -0.7 | -1.3 | / | -1.1 | 0.4
C[C@@H]1CN([C@H](C)CO)C(=O)Cc2cc(NC(=O)C3CC3)ccc2O[C@H]1CN(C)C(=O)Nc1cccc2ccccc12 | / | -2.9 | -3.3 | -2.8[16.7 µM] | / | 0.7
O=C(c1ccccc1)c1ccc2cc(O)ccc2c1 | 99.5* | 2.2 | 2.9 | -38.5 | 2.6 | /
Cc1ccc(CNC(=O)C(NS(=O)(=O)c2ccc3nc(C)sc3c2)C(C)C)cc1 (stereo not given) | 93.3* | 4.1 | 0.4 | -9.4 | / | 1.8
COc1ccc2c3c([nH]c2c1)[C@@H](CO)NCC31CN(C(=O)C2CCCC2)C1 | / | 2.1 | 2.3 | / | / | /
O=C1CCCc2c1[nH]c1ccc(Cl)cc21 | / | / | / | 82.8* | -0.7 | -3.0
Cc1cc(O)c(C=O)c2c1C(=O)Oc1c(CO)c(O)c3c(c1O2)C(O)OC3=O (stereo not given) | 98.7* | / | / | / | / | 0.5
O=C(CC1CC1)N1CC(=O)N2[C@H](CO)[C@H](c3ccc(C#Cc4cccc(F)c4)cc3)[C@H]2C1 | / | 2.6 | 2.7 | / | / | /
O=C(CNS(=O)(=O)c1ccc([N+](=O)[O-])cc1)N/N=C\c1ccc(O)cc1 | 99.2* | 0.0 | -2.8 | -13.2 | 1.3 | 3.8
C[C@H]1CN([C@@H](C)CO)S(=O)(=O)c2ccc(C#CC3CCCCC3)cc2O[C@H]1CN(C)Cc1cccnc1 | / | 1.5 | 9.9* | 5.1[16.7 µM] | / | -1.7
CCN(CC)c1ncnc2ccc(Br)cc12 | / | / | / | 86.6* | 1.6 | -3.3
COc1cc(/C=N/N(C)c2ccccc2)ccc1O | 98.9* | / | / | -244.7 | 1.4 | 1.9
Cc1ccc(-c2cccc(CN3CCN(C(C)C)C(CCO)C3)c2)o1 (stereo not given) | 6.5 | -8.8 | 11.4* | -2.2 | 1.7 | /
C[C@H](CO)N1C[C@H](C)[C@@H](CN(C)S(C)(=O)=O)Oc2ccc(NS(=O)(=O)c3ccc(Cl)cc3)cc2C1=O | / | / | -0.5 | -1.8[16.7 µM] | / | /
COc1ccc(S(=O)(=O)N(C)C[C@@H]2Oc3ccc(NC(=O)Nc4ccc(C(F)(F)F)cc4)cc3C(=O)N([C@@H](C)CO)C[C@@H]2C)cc1 | / | -1.3 | 1.1 | 67.4*[16.7 µM] | / | 0.6
Cn1c(=O)c2c(nc(N/N=C/c3ccncc3)n2Cc2ccccc2)n(C)c1=O | 97.1* | 7.2 | -2.0 | -22.9 | 5.1 | -0.9
C[N+]1(CCCCSc2ccc(O)cc2)CCCCC1 | 99.1* | -7.7 | / | 5.2 | 10.8 | 2.9
COC(=O)C1=C(N)Oc2cc(N(C)C)ccc2C1c1ccccc1OC (stereo not given) | 62.2 | / | / | 61.0* | 6.3 | 3.6
CO[C@@H]1CN(C)C(=O)c2cc(NC(C)=O)ccc2OC[C@@H](C)N(C(=O)c2ccccn2)C[C@@H]1C | / | 0.3 | -1.4 | -4.2[16.7 µM] | / | 8.6
Cc1ccc2nc(C(=O)N3CCCC(Nc4ccc(F)cc4)C3)cn2c1 (stereo not given) | 29.6 | 2.9 | -1.4 | 4.0 | 4.6 | 6.6
COc1ccc(S(=O)(=O)Nc2ccc3c(c2)C(=O)N([C@H](C)CO)C[C@@H](C)[C@H](CN(C)Cc2ccccc2)OCCCC[C@H](C)O3)cc1 | / | / | -3.1 | 0.0[16.7 µM] | / | -1.0
C=CCn1c(N)c(C(=O)OCC)sc1=S | 99.1* | / | / | -14.6 | 13.7 | /
CC(=O)Nc1ccc(-n2cc(-c3ccccc3)[nH]c2=S)cc1 | 99.2* | -0.8 | 2.8 | -1.3 | -0.3 | -1.6

Assay outcomes as filed in PubChem BioAssay.
